# PubChem BioAssay (EPA / NIEHS)
# Inconclusive results are not listed. The source holds several records for some structures; these can differ, active in one and inactive in another. Active and inactive are the calls of the source. Rule for the calls: active = hit-call score of the fitted dose curve at least 0.9, where 1 is the maximum; inconclusive = response in the unintended direction; inactive = score below 0.9.
# Molecular target: zebrafish Thyroid Hormone Receptor beta (TRb), thrb (gene 30607) (UniProt Q9PVE4)
# Assay: ATG_zfTRb_XSP2: Attagene TRANS-FACTORIAL Multi-Species (XSP1) HepG2 Assay for zebrafish Thyroid Hormone Receptor beta (TRb) (AID 2283836);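 for AC50: potency for induction of reporter signal above DMSO so agonist direction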
# Procedure: ATG_XSP2_multi-species_TRANS is a cell-based, multiplexed assay created by modifying the existing Attagene TRANS-FACTORIAL system to include a panel of nuclear receptors from some or all the following species: human (Homo sapiens), mouse (Mus musculus), frog (Xenopus laevis), zebrafish (Danio rerio), chicken (Gallus gallus), and turtle (Chrysemys picta). The ECOTOX-FACTORIAL format uses HepG2, a human liver cell line, with measurements taken at 24 hours after chemical dosing in a 24-well plate. Xsp2 included 3 nM 6-alpha-fluorotestosterone and 1.5 nM norgestrel to stimulate the androgen receptor.ATG_zfTRb_XSP2 is one of 29 assay components measured or calculated from the ATG_XSP2_multi-species_TRANS assay. It is designed to make measurements of mRNA induction, a form of inducible reporter, as detected with fluorescence intensity signals by Reverse transcription polymerase chain reaction (RT-PCR) and Capillary electrophoresis technology.The assay endpoint ATG_zfTRb_XSP2 was analyzed in the positive analysis fitting direction relative to DMSO as the negative control and baseline of activity. Using a type of inducible reporter, measures of mRNA for gain-of-signal activity can be used to understand the reporter gene at the transcription factor-level as they relate to the gene TR. Furthermore, this assay endpoint can be referred to as a primary readout, because this assay has produced multiple assay endpoints where this one serves a reporter gene function. To generalize the intended target to other relatable targets, this assay endpoint is annotated to the nuclear receptor intended target family, where the subfamily is non-steroidal.
# Human liver HepG2 cells are transiently transfected with multiple reporter transcription units (MRTUs) in 6-well plates using FuGene 6 reagent (Roche; 3 ml FuGene/1 mg DNA). The MRTU constructs are regulated by a cis-regulating element (promoter). […] A major difference between the CIS and TRANS system is that in CIS activities of endogenous TFs are measured, whereas the TRANS assay evaluates changes in activities of exogenous, chimeric NR-Gal4 proteins. […] At the end of 24 hour incubation, total RNA was isolated using TriZol reagent (Invitrogen). The isolated RNA is then reverse-transcribed using oligo(dT) primer and Mo-MLV reverse transcriptase (Invitrogen) with DNAse I (Ambion) treatment for 30 min. The one-tenth of the produced cDNA was amplified by PCR using Taq DNA polymerase (Invitrogen) and two reporter sequence-specific primers. The PCR products were fluorescently labeled by primer extension with 6-arboxyfluorescein (6-FAM) 5'-labeled reporter sequence-specific primer (2 min at 95 C, 20 s at 68 C and 10 min at 72 C) and these products were digested with 5U of HpaI (New England Biolabs) for 2h at 37 C. The fragments were purified using Qiaquick PCR columns (Qiagen), analyzed on an ABI 3130xL genetic analyzer (Applied Biosystems) with peak positions identified by using a set of X-rhodamine (ROX)-labeled MapMarker1000 molecular weight standards (BioVentures). The raw capillary electrophoresis data was processed using Attagraph software (Attagene).
# Chain of zebrafish Thyroid Hormone Receptor beta (TRb), thrb (gene 30607) (Q9PVE4 whole entry, looked up): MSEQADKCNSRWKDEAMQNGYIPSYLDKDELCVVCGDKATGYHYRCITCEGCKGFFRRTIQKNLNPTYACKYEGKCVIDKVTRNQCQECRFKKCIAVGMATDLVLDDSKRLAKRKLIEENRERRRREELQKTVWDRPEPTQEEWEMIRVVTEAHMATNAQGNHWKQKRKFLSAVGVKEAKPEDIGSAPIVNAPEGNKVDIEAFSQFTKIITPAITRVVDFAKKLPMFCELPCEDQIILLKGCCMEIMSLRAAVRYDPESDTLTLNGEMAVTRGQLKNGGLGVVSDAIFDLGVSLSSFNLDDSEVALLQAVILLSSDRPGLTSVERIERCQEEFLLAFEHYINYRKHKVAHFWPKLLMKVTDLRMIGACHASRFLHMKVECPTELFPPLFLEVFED
Structure (SMILES),outcome,AC50
C[C@]12CCC(=O)C[C@@H]1CC[C@@H]1[C@@H]2CC[C@]2(C)[C@@H](O)CC[C@@H]12,inactive,–
Oc1ccc(-c2ccccc2)cc1,inactive,–
C[C@]12CC[C@H](O)CC1=CC[C@@H]1[C@@H]2CC[C@]2(C)C(=O)CC[C@@H]12,inactive,–
CC12CC1(C)C(=O)N(c1cc(Cl)cc(Cl)c1)C2=O (stereo not given),inactive,–
CC1(C)CCC(Cc2ccc(Cl)cc2)C1(O)Cn1cncn1 (stereo not given),inactive,–
Clc1ccc(C2(Cn3cncn3)CC(Br)CO2)c(Cl)c1 (stereo not given),inactive,–
CC(C)(C)CC(C)(C)c1ccc(O)cc1,inactive,–
COP(=O)(OC)O/C(=C\Cl)c1cc(Cl)c(Cl)cc1Cl,inactive,–
Oc1c(I)cc(I)cc1I,inactive,26.3 µM (active)
CC(C)C1CCC(Cc2ccc(Cl)cc2)C1(O)Cn1cncn1 (stereo not given),inactive,–
O=S(=O)(c1ccc(Cl)cc1)c1ccc(Cl)cc1,inactive,–
CC(C)(C)c1cc(O)ccc1O,inactive,–
CC(=O)C=C(C)C,inactive,–
O=C1C2(Cl)C3(Cl)C4(Cl)C(Cl)(Cl)C5(Cl)C3(Cl)C1(Cl)C5(Cl)C24Cl (stereo not given),inactive,–
